Hit rate of the full screen: of about 290,000 compounds, about 2,300 (0.79%) were called active. What follows is part of a selection rich in actives, with near analogues and random picks from the rest. A number with no mark means an inactive call. No stated cut-off is given here; in the data, active means inhibition above about 22%; inactive means the rest.
Experiment: cytotoxicity in IEC-6 intestinal epithelial cells, primary screen, cytotoxicity control for KLF5 inhibitor project, cell-based, luminescence (AID 1825);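 further: 0% = plate median of test compound wells and 100% = cytotoxic reference compound wells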
Details: IEC-6 cytotoxicity, luminescence viability; at 5 µM; hits give high values

SMILES	inhibition
COc1ccc(N2CCN(S(=O)(=O)c3ccc4c(c3)NC(=O)C(C)C(=O)N4)CC2)cc1 (stereo unspecified)	1%
Cc1cc(C)nc(SCC(=O)c2ccc(Cl)cc2)n1	-2.2%
COc1ccc(Nc2cc(C)nc(-n3nc(C)cc3C)n2)cc1	84.8% (active)
CCc1ccc(OCC2c3cc(OC)c(OC)cc3CCN2C(C)=O)cc1 (stereo unspecified)	9%
CCOC(=O)C1=C(N)N2C(=O)C(C)SC2=C(C(=O)OCC)C1c1cc(OC)c(OC)c(OC)c1 (stereo unspecified)	25.5% (active)
COCCN1C(=O)C(=O)/C(=C(/O)c2ccc(S(=O)(=O)N3CCOCC3)cc2)C1c1ccc(O)c(OC)c1 (stereo unspecified)	-5.5%
CC(C)C(=O)NCC(c1cccs1)S(=O)(=O)c1ccc(F)cc1 (stereo unspecified)	7.2%
COC1=C(N2CCOCC2)C(=O)c2ccccc2C1=O	-1.6%
CC(C)NC(=S)N1CCN(C(c2ccccc2)c2ccccc2)CC1	-1.6%
O=C(CN1C(=O)C2C3C=CC(C3)C2C1=O)Nc1nc(-c2ccccn2)cs1 (stereo unspecified)	32.2% (active)
O=C(COC(=O)c1ccc(F)cc1)Nc1nc2ccc([N+](=O)[O-])cc2s1	-0.2%
CSCc1nnc(NC(=O)c2ccc(S(=O)(=O)N3CCCCC3C)cc2)o1 (stereo unspecified)	-0.9%
Cc1cccc(N(C(=O)Cn2nnc(-c3ccc(C)o3)n2)C(C(=O)NC2CCCC2)c2ccncc2)c1 (stereo unspecified)	-3.9%
COC(=O)C(C)Sc1nc2c(c(=O)n(C)c(=O)n2C)n1Cc1cccc(C)c1 (stereo unspecified)	-2.6%
O=c1ccc2cc(S(=O)(=O)NCCCc3ccccc3)ccc2[nH]1	-3.7%
O=C(NNc1ccccn1)c1ccc(Cl)nc1	-4.7%
N#C/C=C/N1CCN(Cc2ccc3c(c2)OCO3)CC1	-5.9%
COCCn1c(SCC(=O)Nc2nc(C)cs2)nnc1C(C)C	1.6%
O=C(O)c1cc([N+](=O)[O-])c(Nc2cccc3ccccc23)c([N+](=O)[O-])c1	4.7%
Cc1cccc(N2C(=O)N3[C@H](c4ccc(F)cc4)[C@@H]4C(=O)N(C5CCCCC5)C(=O)[C@@H]4[C@]3(Cc3ccccc3)C2=O)c1	-6%
COc1ccc(N2CC(C(=O)N[C@@H](C)C(=O)N3CCCCC3)CC2=O)cc1 (stereo partly specified)	4.5%
COc1ccc(CCNC(=O)c2ccccc2OCc2ccccc2)cc1	-0.9%
CCn1cc(/C=C(\NC(=O)c2cc(OC)c(OC)c(OC)c2)C(=O)N2CCN(C)CC2)c2ccccc21	6.9%
COc1ccc(S(=O)(=O)N2CCC(C(=O)NCc3ccco3)CC2)cc1C	-0.7%

SMILES	inhibition
Cc1cc(C(C)(C)C)n2nc(C)c(-c3ccccc3)c2n1	0.2%
COC(=O)COc1ccc2c(=O)c(Oc3ccccc3Br)coc2c1	5.7%
COc1ccc(CCNc2nc(-c3cccc(NC(C)=O)c3)cs2)cc1OC	2.3%
COc1ccc2[nH]cc(/C=C(/C#N)S(=O)(=O)c3ccccc3)c2c1	-0.2%
O=C(NCCCn1ccnc1)c1cc(Br)c(Br)s1	-4.3%
CCOc1ccccc1CNS(=O)(=O)c1cc(-c2cc(C)no2)ccc1C	2.7%
CC(=O)Nc1c2c(nn1-c1cccc(C)c1)CSC2	2.5%
CCN1/C(=C\c2ccc3ccccc3[n+]2CC)Sc2cc(C)ccc21	54.6% (active)
O=C(O)CN1CCN(C(c2ccccc2)c2ccccc2)CC1	-7.1%
CCN(C(=O)COC(=O)c1ccc(COc2ccc3c(C)cc(=O)oc3c2)cc1)C1CCS(=O)(=O)C1 (stereo unspecified)	-1.8%
Cc1cc(Cl)ccc1C(=O)C1CCCN(C(=O)c2nonc2C)C1 (stereo unspecified)	-1.1%
CN1CCN(c2ccc(NC(=O)c3ccccc3)cc2)CC1	-2.5%
Cc1ccc(N2CC(C(=O)NCCS(=O)(=O)N3CCN(c4ccccc4)CC3)CC2=O)cc1 (stereo unspecified)	-4.2%
COc1ccc(CC(=O)N/N=C(\C)c2ccccn2)cc1	2%
COCCNc1ncnc2c1nc1n2CCCC1	2.4%
Cn1nccc1C(=O)NC1CCCc2c1cnn2-c1ccccc1F (stereo unspecified)	25.7% (active)
Cc1ccc([N+](=O)[O-])cc1S(=O)(=O)N1CCCN(C)CC1	3.1%
CCc1nn(CCCC(=O)Nc2ccc(C)c(C)c2)c(=O)c2cc3occc3n12	-1.7%
CC(NC(=O)COc1cccnc1[N+](=O)[O-])c1ccc(Cl)cc1Cl (stereo unspecified)	-1.6%
CN(C)c1nc(=Nc2cccc(Cl)c2)ss1	56.2% (active)
COc1ccc(C(=O)Nc2ccc(NC(=O)C(C)C)nc2)cc1	-0.5%
CCOc1ccccc1NC(=S)NC(=O)CCc1ccccc1	-2.9%
Cc1ccccc1-c1nc(C#N)c(NCc2ccco2)o1	-5.6%
CC1C(=O)Nc2ccc(S(=O)(=O)N3CCN(c4ccccc4F)CC3)cc2NC1=O (stereo unspecified)	1.5%

SMILES	inhibition
Cc1ccc(S(=O)(=O)N2CCN(C)CC2)cc1	-1.1%
COc1ccc(C)cc1-n1nnnc1SCc1nc2ccccc2c(=O)[nH]1	3.2%
COc1ccc(NC(=O)c2cccc3c2C(=O)N(CC2CCCO2)C3)cc1OC (stereo unspecified)	-0.8%
Cc1nc2ccccc2n1CC(O)c1ccccc1 (stereo unspecified)	0%
COc1ccc(NC(=O)c2cc(-c3ccc(C)cc3)on2)cc1	2.3%
Cc1cc(C)n2nc(C(=O)NC(C)(C)C)nc2n1	3.3%
O=C(CN1C(=O)C2C3C=CC(C3)C2C1=O)NCC1COc2ccccc2O1 (stereo unspecified)	-0.7%
O=C(Nc1ccc(Br)cn1)c1ccc([N+](=O)[O-])o1	16.7%
CSc1ncccc1C(=O)Nc1ccc(C)cn1	4.3%
COCCNC(=O)C(c1ccc(C)cc1)N(C(=O)CCC(=O)Nc1ccccn1)c1cccc(C)c1 (stereo unspecified)	7%
CCCOC(=O)c1[nH]c2c(c1C)C(=O)CC(c1cccs1)C2 (stereo unspecified)	81.1% (active)
Cc1ccc(Cl)cc1NC(=O)C1CCCN(c2cnccn2)C1 (stereo unspecified)	-2.8%
Cn1nccc1C(=O)NC1CCCc2c1cnn2-c1ccc(F)cc1F (stereo unspecified)	31% (active)
Cc1cnc(C(=O)Oc2cccc(Cl)c2Cl)cn1	5.1%
COc1ccc(N2CCN(C(=O)[C@@H](NC(=O)c3cc(OC)cc(OC)c3)C(C)C)CC2)cc1	-4.9%
Cc1ccc(CS(=O)(=O)c2ncc(Cl)c(C(=O)Nc3nnc(C)s3)n2)cc1	83.7% (active)
COc1ccc2c(c1OC)C(=O)OC2Nc1nc(-c2ccccc2)cs1 (stereo unspecified)	21.9% (active)
CCN(CC)c1ccc(NC(=O)c2ccc(Cl)nc2)cc1	55.7% (active)
Cn1cccc1/C=N/NC(=O)c1ccc(OC(F)(F)C(F)F)cc1	2.6%
COc1ccc(Oc2c(Cl)cnn(-c3ccccc3)c2=O)cc1	1.3%
CC(C)(C)c1cc[n+](-c2[nH]c(=O)sc2/C=N/N=C(\[O-])c2ccccc2)cc1	4.2%
Cc1nc2ccccc2c(=O)n1Cc1ccc([N+](=O)[O-])cc1	-1.7%
CCC(C)(C)NC(=O)/C=C/c1cc(OC)c(OC)c(S(=O)(=O)N2CCc3ccccc32)c1	-0.4%
COc1ccccc1Oc1ccc(N/C=C2/CCCC2=O)cc1	-8.7%

SMILES	inhibition
CCOC(=O)N1CCN(C(=O)c2cn(C)c3ccc(S(=O)(=O)N(CC)CC)cc3c2=O)CC1	-5.4%
Cc1ccc(S(=O)(=O)C2(S(=O)(=O)c3ccc(C)cc3)CCCC2)cc1	45.6% (active)
O=C(c1cc(COc2ccc(F)c(F)c2)on1)N1CCOCC1	0.8%
COCCNc1cc(-c2ccccc2)nc2cc(-c3cccc(F)c3)nn12	2.5%
COc1ccc(C(=O)NCC(=O)N/N=C/c2cccnc2)cc1	3.2%
COc1ccc(C(=O)Nc2ccc(N3CCC(C)CC3)cc2)cc1Br	-5.3%
Cc1ccc(C2CC(=O)NC(SCC(=O)OCc3ccccc3)=C2C#N)o1 (stereo unspecified)	-14.2%
COc1cccc(N2C(=O)CN(Cc3ccccc3)C2=S)c1	9.4%
O=C(Nc1cccnc1Cl)c1cc(-c2ccccc2O)on1	-3.1%
Cc1ccc2cc(C)c(N3CCN(c4ccc(F)cc4)CC3)nc2c1	-5.5%
CCOc1ccc(Cn2nnc(C(=O)NCc3ccccc3)c2N)cc1	4.7%
CN1C(=O)[C@H]2[C@@H](C3CC3)N3C(=O)CN(Cc4ccccc4)C(=O)[C@@]3(C)[C@H]2C1=O	-1.7%
Cc1cccc(CS(=O)(=O)c2ncc(Cl)c(C(=O)Nc3ccc(F)cc3)n2)c1	77.4% (active)
CCCCCCn1cc(C(=O)O)c(=O)c2cc(F)c(N3CCCCC3)cc21	2.5%
Cc1nn2c(NCCN(C)C)c3c(nc2c1-c1ccccc1)CCC3	25% (active)
O=C(COc1ccc(Cl)cc1)Nc1ccc2oc(=O)ccc2c1	-4.8%
COc1ccc(-c2cc(C(F)(F)F)nc(S(C)(=O)=O)n2)cc1OC	26.4% (active)
COc1ccccc1N(CC(=O)N/N=C(\C)c1ccccc1O)S(=O)(=O)c1ccc(C)cc1	33.8% (active)
O=C1c2ccccc2C(=O)N1c1cccc2ccccc12	-0.4%
Cc1cc(C)c(S(=O)(=O)c2cc(F)ccc2C)c(=O)[nH]1	-1.4%
CCCCNc1nc2c(c(=O)n(C)c(=O)n2C)n1Cc1cccc(OC)c1	25.1% (active)
CCOC(=O)c1cc(-c2nnc(-c3cc(OC)c(OC)c(OC)c3)o2)c(C)nc1C	-3.1%
Cc1c(/C=N\NC(=O)c2cc3ccccc3o2)c2ccccc2n1C	43.7% (active)
COc1ccc(C2=NOC(C(=O)NCc3ccco3)C2)cc1OC (stereo unspecified)	43.3% (active)
